Some test systems named below: HCT-15 colon; HT29 colon; SNB-75 CNS; SNB-19 CNS; U251 CNS; PC-3 prostate; SK-MEL-5 melanoma; UACC-62 melanoma; LOX IMVI melanoma; SK-MEL-28 melanoma; SK-MEL-2 melanoma; EKVX NSCLC; SN12C renal; UO-31 renal; TK-10 renal; ACHN renal; CAKI-1 renal; A498 renal; CCRF-CEM leukemia; MOLT-4 leukemia.
What all share (assay): NCI-60 one-dose screen, 48 h (100 = growth as untreated, 0 = no growth, -100 = all killed)
Settings in all cases: 10 µM unless noted

Structures are written as SMILES. About 83,000 compounds went through this panel and 20% of them were active in at least one assay; those are over-represented in the sample as a whole.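 Method: cells in 96-well plates; compound added at one concentration; 48 h incubation; percent growth measured; values under 10 scored active.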 Unmarked numbers belong to inactive results. Calls of active or inactive are those of the source.

Regarding `COc1cc(/C=C2\C(=O)N(CCOc3cc(O)c4c(=O)cc(-c5ccccc5)oc4c3)c3ccccc32)cc(OC)c1O`, the growth in the assay on HCT-15 colon is 28%; in the assay on HT29 colon, 136%; with SNB-75 CNS it was 44.9%; in the assay on SNB-19 CNS, 65.3%; with U251 CNS, 39.7%; with PC-3 prostate it was 76.2%. Further, the growth in the assay on SK-MEL-5 melanoma is 68.1%; in the assay with UACC-62 melanoma, 24.6%; in the assay on LOX IMVI melanoma it was 36.7%; in the assay on SK-MEL-28 melanoma it was 83.6%; in the assay on SK-MEL-2 melanoma, 74.1%; with EKVX NSCLC, 83.2%. Moreover, the growth is 65.9% in the assay with SN12C renal; 63.5% with UO-31 renal; 109% with TK-10 renal; 66.9% in the assay with ACHN renal; 59.3% with CAKI-1 renal; 127% with A498 renal. Moreover, the growth in the assay on CCRF-CEM leukemia is 49.6%; in the assay on MOLT-4 leukemia, 51.8%.

`COC(=O)c1c(C(=O)OC)c2ccc3c4ncccc4ccc3n2c1C(=O)c1ccc(C)cc1`: the growth with HCT-15 colon was 91.1%; with HT29 colon, 95.1%; in the assay with SNB-75 CNS it was 95.2%; in the assay with SNB-19 CNS, 98.1%; with U251 CNS it was 98.9%; in the assay on PC-3 prostate it was 86.6%. The growth in the assay with SK-MEL-5 melanoma was 83.7%; in the assay with UACC-62 melanoma, 84.8%; with LOX IMVI melanoma, 88%; with SK-MEL-28 melanoma, 95.1%; with SK-MEL-2 melanoma, 83.2%; with EKVX NSCLC it was 83.2%. Also, the growth is 100% in the assay with SN12C renal; 74.3% in the assay on UO-31 renal; 93.4% in the assay on TK-10 renal; 77.1% in the assay with ACHN renal; 83.9% with CAKI-1 renal; 92.8% with A498 renal. The growth was 71.2% in the assay on CCRF-CEM leukemia and 73.3% in the assay on MOLT-4 leukemia.

On to `Fc1ccc(/C=C/c2cc(/C=C/c3ccc(F)cc3)n(-c3cc(F)cc(F)c3)n2)cc1`, for which the growth is 103% with HCT-15 colon; 78.7% with HT29 colon; 91% in the assay on SNB-75 CNS; 105% with SNB-19 CNS; 117% in the assay with U251 CNS; 76.4% with PC-3 prostate. In addition, the growth in the assay with SK-MEL-5 melanoma was 100%; with UACC-62 melanoma, 85.7%; in the assay on LOX IMVI melanoma it was 102%; in the assay with SK-MEL-28 melanoma, 101%; in the assay on SK-MEL-2 melanoma, 90.8%; in the assay with EKVX NSCLC, 92.3%. Also, the growth in the assay on SN12C renal was 102%; in the assay with UO-31 renal, 82.8%; in the assay with TK-10 renal, 82.5%; in the assay with ACHN renal, 99%; in the assay with CAKI-1 renal, 90.6%; in the assay with A498 renal, 95.6%. Besides, the values for the growth in the assay on CCRF-CEM leukemia and in the assay with MOLT-4 leukemia were 3.7% (active) and 103%, respectively.

Take `CC1=NN(c2cccc(Cl)c2)C(=O)/C1=C\C=C\c1ccccc1`: the growth was 5% (active) with HCT-15 colon; -29.5% (active) in the assay on HT29 colon; 50.9% with SNB-75 CNS; 37.5% in the assay with SNB-19 CNS; -57.4% (active) with U251 CNS; 45.5% in the assay with PC-3 prostate. Besides, the growth in the assay with SK-MEL-5 melanoma was 5.05% (active); in the assay with UACC-62 melanoma it was 28.2%; in the assay with LOX IMVI melanoma it was -87.9% (active); with SK-MEL-28 melanoma, -69.7% (active); with SK-MEL-2 melanoma it was 74.6%; with EKVX NSCLC it was 87.1%. Moreover, the growth in the assay with SN12C renal is 0.408% (active); with UO-31 renal, 69.7%; in the assay on TK-10 renal, 44.8%; with ACHN renal it was -51.3% (active); in the assay on CAKI-1 renal, 52.2%; in the assay on A498 renal it was 110%. For the same molecule, the values for the growth in the assay on CCRF-CEM leukemia and with MOLT-4 leukemia were 2.35% (active) and 28.4%, respectively.

`CS(=O)(=O)c1cccc(Nc2ncc3cc(-c4ccccc4Cl)ccc3n2)c1`: the growth in the assay with HCT-15 colon was 12.1%; with HT29 colon, 1.92% (active); in the assay with SNB-75 CNS it was -11.4% (active); in the assay with SNB-19 CNS it was 36.2%; in the assay with U251 CNS, 16.6%; with PC-3 prostate it was 12.3%. The growth with SK-MEL-5 melanoma was -49.1% (active); in the assay with UACC-62 melanoma, 4.77% (active); in the assay on LOX IMVI melanoma, -6.95% (active); in the assay with SK-MEL-28 melanoma it was 19.7%; in the assay on SK-MEL-2 melanoma, -25.6% (active); in the assay on EKVX NSCLC it was 23.9%. Also, the growth with SN12C renal is 11%; in the assay on UO-31 renal, -3.98% (active); in the assay with TK-10 renal it was 19.5%; in the assay on ACHN renal, 2.93% (active); with CAKI-1 renal, 9.3% (active); in the assay with A498 renal it was 5.57% (active). The growth was 9.21% (active) with CCRF-CEM leukemia and 5.83% (active) in the assay on MOLT-4 leukemia.

On to `C#CCOc1cccc(Nc2c(Cl)c(CCl)nc3ccc(Oc4ccccc4)cc23)c1`, for which the growth in the assay with HCT-15 colon was 12.3%; with HT29 colon, 7.96% (active); in the assay on SNB-75 CNS it was 75.5%; with SNB-19 CNS, 62.5%; with U251 CNS it was 24.9%; in the assay with PC-3 prostate it was 78%. Moreover, the growth with SK-MEL-5 melanoma is 30.4%; in the assay on UACC-62 melanoma, 39.9%; in the assay with LOX IMVI melanoma, -34.1% (active); with SK-MEL-28 melanoma it was 65.4%; with SK-MEL-2 melanoma, 37.4%; in the assay on EKVX NSCLC it was 76.5%. The growth with SN12C renal is 5.93% (active); in the assay on UO-31 renal, 61.7%; in the assay on TK-10 renal, 76.5%; in the assay on ACHN renal, 63.5%; in the assay with CAKI-1 renal, 76.1%; with A498 renal it was 99.7%. Further, the figures for the growth with CCRF-CEM leukemia and in the assay on MOLT-4 leukemia were 9.4% (active) and 14%, respectively.

Consider `COc1ccc(-c2nc3cc(C(=O)NC4CCCCC4)ccc3n2C2CCCCC2)cc1`, for which the growth was 21.5% in the assay on HCT-15 colon; 38.3% in the assay with HT29 colon; 91.6% in the assay with SNB-75 CNS; 109% in the assay with SNB-19 CNS; 91.5% with U251 CNS; 95.8% with PC-3 prostate. Besides, the growth with SK-MEL-5 melanoma was 65.3%; in the assay on UACC-62 melanoma it was 95.3%; with LOX IMVI melanoma, 76.9%; with SK-MEL-28 melanoma, 100%; in the assay with SK-MEL-2 melanoma, 92.4%; in the assay with EKVX NSCLC, 69.2%. In addition, the growth with SN12C renal is 96.4%; in the assay with UO-31 renal, 82.6%; in the assay with TK-10 renal it was 91.5%; with ACHN renal, 87%; with CAKI-1 renal, 89.2%; with A498 renal it was 103%. For the same molecule, the growth in the assay with CCRF-CEM leukemia was 94.4%; in the assay on MOLT-4 leukemia, 74.5%.

Consider `Cc1cccc(C)c1NC(=O)Nc1ccccc1`, for which the growth with HCT-15 colon was 25.5%; in the assay on HT29 colon it was 27.3%; in the assay on SNB-75 CNS, 108%; in the assay on SNB-19 CNS it was 90.8%; with U251 CNS it was 77.4%; with PC-3 prostate it was 70.7%. Also, the growth is 101% in the assay on SK-MEL-5 melanoma; 71.6% in the assay on UACC-62 melanoma; 69.8% with LOX IMVI melanoma; 108% with SK-MEL-28 melanoma; 29% with SK-MEL-2 melanoma; 121% with EKVX NSCLC. For the same molecule, the growth is 88.6% in the assay on SN12C renal; 80.7% in the assay on UO-31 renal; 96.7% in the assay with TK-10 renal; 4.67% (active) with ACHN renal; 54.3% with CAKI-1 renal; 109% in the assay with A498 renal. Also, the growth is 83.1% with CCRF-CEM leukemia and 81.7% in the assay on MOLT-4 leukemia.

The values are drawn from PubChem BioAssay (NCI).
